Measured values reported in PubChem BioAssay (NCI).
About 83,000 compounds went through this panel and 20% of them were active in at least one assay; those are over-represented in the sample as a whole.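 The test compound was applied at a single concentration to cells in 96-well plates for 48 hours, and percent growth was recorded.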 Unmarked numbers belong to inactive results. Activity calls are given as the source filed them. Rule for the calls: active = growth percent below 10; inactive = the rest.

Tests used:
Experiment in all cases: NCI-60 one-dose screen, 48 h (100 = growth as untreated, 0 = no growth, -100 = all killed)
Settings in all cases: 10 µM unless noted
HCT-15 colon = system: HCT-15 colon
HT29 colon = system: HT29 colon
SNB-75 CNS = system: SNB-75 CNS
SNB-19 CNS = system: SNB-19 CNS
U251 CNS = system: U251 CNS
PC-3 prostate = system: PC-3 prostate
UACC-62 melanoma = system: UACC-62 melanoma
LOX IMVI melanoma = system: LOX IMVI melanoma
SK-MEL-28 melanoma = system: SK-MEL-28 melanoma
SK-MEL-5 melanoma = system: SK-MEL-5 melanoma

| SMILES | growth (HCT-15 colon) | growth (HT29 colon) | growth (SNB-75 CNS) | growth (SNB-19 CNS) | growth (U251 CNS) | growth (PC-3 prostate) | growth (UACC-62 melanoma) | growth (LOX IMVI melanoma) | growth (SK-MEL-28 melanoma) | growth (SK-MEL-5 melanoma) |
| --- | --- | --- | --- | --- | --- | --- | --- | --- | --- | --- |
| C/C(CCC(=O)O)=N/Nc1ccc([N+](=O)[O-])cc1 | 34.5% | 86.1% | 101% | 94.4% | 75.7% | 65.1% | 23% | 23.9% | 104% |  |
| COc1ccc(/C=N/c2cc(C(C)(C)C)nn2-c2ccccc2)cc1 | 86.8% | 99.9% | 114% | 94.6% | 97.9% |  | 86.7% | 99.8% | 111% |  |
| CCOc1nc(-c2ccccc2)cc2c(O)c(C(=O)N/N=C/c3ccccc3O)[nH]c(=O)c12 | 94% | 110% | 86.3% | 97.2% | 101% | 92.8% | 117% | 101% | 67.4% |  |
| CCC(CCCN1C(=O)c2ccccc2C1=O)Nc1cc(OC)cc2cccnc12 (stereo not drawn) | 92.4% | 105% | 93% | 106% | 101% | 86.9% | 82.6% | 93.5% | 111% |  |
| CCc1c(C)c2ccc(OCC(=O)N=Nc3c(O)[nH]c4ccccc34)c(C)c2oc1=O | -15% (active) | -38.6% (active) | 30.7% | 19.2% | -70.8% (active) | -9.58% (active) | 22.8% | -37.8% (active) | 64.8% |  |
| CC(=O)/C(=C\c1c(-c2ccccc2)[nH]c2ccccc12)S(=O)(=O)c1ccccc1 | 13.5% | 11.3% | -23.1% (active) | 53.7% | 17.5% |  | 13.6% | -33.3% (active) | 26.8% | 9.11% (active) |
| COc1cc2ncnc(-n3ncc4cc(NC(=O)Nc5ccc(Cl)c(C)c5)ccc43)c2cc1OC | 103% | 73.6% | 82.7% | 109% |  | 65.6% | 88.9% | 98% | 80.5% | 88% |
| Cc1ncc(C(=O)Nc2ccc(CN3CCN(C)CC3)c(C(F)(F)F)c2)cc1C#Cc1c(N)ncc2ccccc12 | -90.8% (active) | -89% (active) | -90.6% (active) | -100% (active) | -99.6% (active) | -76.7% (active) | -82.3% (active) | -89.9% (active) | -96.5% (active) |  |
| CCN(CC)CCNc1ncnc2c1cnn2-c1ccc(Cl)cc1 | 34.8% | 7.44% (active) | 74.4% | 91.2% | 75.5% | 82% |  | 60% | -40.4% (active) |  |
| CC(=O)Nc1nc(C)c(C(=O)NNS(=O)(=O)c2ccccc2)s1 | 114% | 118% | 88.2% | 105% | 103% |  | 109% | 99.1% | 125% | 105% |
| N=C(c1ccccc1)N(Cc1ccccc1)Cc1ccccc1 | 74.8% | 53.4% | 97.7% | 99.8% | 96.7% | 81.5% |  |  | 98.8% |  |
| CCC(C)C1NC(=O)C(CC(C)C)NC(=O)C(C)NC(=O)C(C(C)C)NC(=O)C(CCCCN)NC(=O)C(CC(C)C)NC(=O)C(C(C)C)NC(=O)[C@H](C)NC(=O)C(C(C)CC)NC(=O)C(CCCN=C(N)N)NC(=O)C(CCCCN)NC(=O)C(CCCN=C(N)N)NC(=O)C(CCCCN)NC(=O)C([C@H](C)CC)NC(=O)C(CCCCN)NC1=O (stereo partly drawn) | 26.7% | 3.41% (active) | 28.8% | 17.4% | 3.51% (active) | -4.78% (active) | 21.3% | 35.4% | 41.3% |  |
| COc1cc2c(c3c1c(=O)c1cccc(F)c1n3C)C=CC(C)(C)O2 | 71.8% | 74.6% | 99.1% | 104% |  | 72.3% | 75.6% | 88.8% |  | 94.2% |
| O=C(/C=C/c1cccc(O)c1)c1cccc(-n2cc(-c3ccc(Cl)cc3)[nH]c2=O)c1 | -22.9% (active) | -10.1% (active) | 0.636% (active) | -10.6% (active) | -87.9% (active) |  | 5.09% (active) | -92.1% (active) | -86.4% (active) | -0.458% (active) |
| CCCCCCCCC1OC1CCCCCCCC(=O)O (stereo not drawn) | 96.6% | 118% | 92.9% | 101% | 91.3% | 89.9% | 88.5% | 109% | 110% |  |
| COc1cc(OC)c(NC(=O)n2ncc3cc(Nc4ncnc5ccccc45)ccc32)cc1Cl | 93.8% | 80.3% | 118% | 90.6% |  | 97.5% | 105% | 102% | 98.7% | 94.3% |
| COC(=O)[C@@H]1[C@H](O)[C@H](C)[C@H](O)[C@H](C)/C=C\C=C(C)C(=O)Nc2c(C)c(OC(C)=O)c3c(c2O)C(=O)C(C)=C2OCOC(=C23)C(C)=C[C@@](C)(O)[C@H](O)[C@@H](C)[C@H]1OC(C)=O | 118% | 110% | 86.6% | 113% | 111% |  | 113% | 104% | 138% |  |
| COc1ccc(C2CC(=O)c3c(O)cc(OC4OC(COC5OC(C)C(O)C(O)C5O)C(O)C(O)C4O)cc3O2)cc1O (stereo not drawn) | 101% | 102% | 82.1% | 110% | 104% |  | 111% | 107% | 124% | 104% |
| O=C(Nc1ccc(-n2cc(-c3ccncc3)c(-c3ccc(Cl)c(O)c3)n2)cc1)Nc1ccc(Cl)c(C(F)(F)F)c1 | 2.66% (active) | -92.4% (active) | -11.6% (active) | 27.4% | -31.4% (active) |  | -25% (active) | 5.17% (active) | -28.3% (active) | -89.4% (active) |
| COc1ccc(/C=C(/C(=O)N2CCN(c3ccc(C)cc3)CC2)c2cc(OC)c(OC)c(OC)c2)cc1N | 11.8% | 3.34% (active) | 9.7% (active) | 33.6% | 22% | 9.56% (active) | 40% | 22.2% | 54.3% |  |
| Cc1nc(N)sc1C(=O)NCCO | 108% | 112% | 105% | 101% | 106% |  | 93.8% | 104% | 113% | 103% |
| COc1cc(-c2nn(-c3ccc(NC(=O)c4cc(Cl)cc(Cl)c4)cc3)cc2-c2ccncc2)ccc1Cl | 22.6% | 16.9% | 54% | 87.7% | 55.7% |  | 70.4% | 71.6% | 85.5% | 79.4% |
| CC(=O)Nc1nc(C)c(C(=O)N/N=C/N2CCOCC2)s1 | 105% | 107% | 101% | 104% | 101% |  | 98.4% | 106% | 111% | 112% |
| COc1ccc(CNCCCN2C(=O)c3ccc4c5c(ccc(c35)C2=O)C(=O)N(CCCNCc2ccc(OC)c(OC)c2OC)C4=O)c(OC)c1OC | -63.7% (active) | -76.4% (active) | -96.8% (active) | -79.5% (active) | -94.2% (active) | -71.9% (active) | -78.4% (active) | -84.7% (active) | -92.9% (active) |  |
| Oc1ccc2ccccc2c1/C=N\Nc1ccccn1 | 28.7% | 111% | -7.53% (active) | 27.8% | 21.3% | 45.1% | 0.907% (active) | -4.69% (active) | 38.9% |  |
| COc1cc(-c2nn(-c3ccc(NC(=O)Nc4ccc(Cl)c(C(F)(F)F)c4)cc3)cc2-c2ccncc2)ccc1Cl | 9.82% (active) | -24.4% (active) | -0.838% (active) | 30.5% | -3.64% (active) |  | 6.01% (active) | 11.7% | 18.2% | -58.2% (active) |
| CC[C@@H](C)/C=C(C)/C=C/C(=O)c1c(O)c(-c2ccc(OC(=O)[C@@]34CC[C@@](C)(C(=O)O3)C4(C)C)cc2)cn(O)c1=O | 27% | 59.7% | 30.6% | 36.8% | 15.7% |  | 5.24% (active) | 0.589% (active) | 26.8% | -4% (active) |
| C=CC1CN2CCC1CC2C(O)c1ccnc2ccc(OC)cc12 (stereo not drawn) | 104% | 98.6% | 78.2% | 96.1% | 103% |  |  | 93.3% | 115% | 97.9% |
| Cc1nc(NC(=O)NC2CCCCC2)sc1C(=O)NN | 91.5% | 95.5% | 110% | 102% | 98.5% |  | 90.8% | 93.5% | 102% | 106% |
| COC1(OC)N=C(N)C2(C#N)C3(C(=O)Nc4ccccc43)C12C#N (stereo not drawn) | 83.8% | 98.9% | 66.5% | 108% | 67.9% | 87% | 47% | 50.3% | 103% |  |
